# Reference: ChEMBL document CHEMBL1201862, “PubChem BioAssay data set” (2004)
# Among all 400,000 compounds or so, about 2,100 (0.53%) were called active. Inconclusive results (about 14%) are left out. How the calls were made is not given here. The sample as a whole holds a higher share of actives than the screen did.
# Target: Ataxin-2 (Homo sapiens) (UniProt Q99700)
# Assay: qHTS for Inhibitors of ATXN expression.
# Assay type: functional
# Ataxin-2 (Homo sapiens), sequence (Q99700 whole entry): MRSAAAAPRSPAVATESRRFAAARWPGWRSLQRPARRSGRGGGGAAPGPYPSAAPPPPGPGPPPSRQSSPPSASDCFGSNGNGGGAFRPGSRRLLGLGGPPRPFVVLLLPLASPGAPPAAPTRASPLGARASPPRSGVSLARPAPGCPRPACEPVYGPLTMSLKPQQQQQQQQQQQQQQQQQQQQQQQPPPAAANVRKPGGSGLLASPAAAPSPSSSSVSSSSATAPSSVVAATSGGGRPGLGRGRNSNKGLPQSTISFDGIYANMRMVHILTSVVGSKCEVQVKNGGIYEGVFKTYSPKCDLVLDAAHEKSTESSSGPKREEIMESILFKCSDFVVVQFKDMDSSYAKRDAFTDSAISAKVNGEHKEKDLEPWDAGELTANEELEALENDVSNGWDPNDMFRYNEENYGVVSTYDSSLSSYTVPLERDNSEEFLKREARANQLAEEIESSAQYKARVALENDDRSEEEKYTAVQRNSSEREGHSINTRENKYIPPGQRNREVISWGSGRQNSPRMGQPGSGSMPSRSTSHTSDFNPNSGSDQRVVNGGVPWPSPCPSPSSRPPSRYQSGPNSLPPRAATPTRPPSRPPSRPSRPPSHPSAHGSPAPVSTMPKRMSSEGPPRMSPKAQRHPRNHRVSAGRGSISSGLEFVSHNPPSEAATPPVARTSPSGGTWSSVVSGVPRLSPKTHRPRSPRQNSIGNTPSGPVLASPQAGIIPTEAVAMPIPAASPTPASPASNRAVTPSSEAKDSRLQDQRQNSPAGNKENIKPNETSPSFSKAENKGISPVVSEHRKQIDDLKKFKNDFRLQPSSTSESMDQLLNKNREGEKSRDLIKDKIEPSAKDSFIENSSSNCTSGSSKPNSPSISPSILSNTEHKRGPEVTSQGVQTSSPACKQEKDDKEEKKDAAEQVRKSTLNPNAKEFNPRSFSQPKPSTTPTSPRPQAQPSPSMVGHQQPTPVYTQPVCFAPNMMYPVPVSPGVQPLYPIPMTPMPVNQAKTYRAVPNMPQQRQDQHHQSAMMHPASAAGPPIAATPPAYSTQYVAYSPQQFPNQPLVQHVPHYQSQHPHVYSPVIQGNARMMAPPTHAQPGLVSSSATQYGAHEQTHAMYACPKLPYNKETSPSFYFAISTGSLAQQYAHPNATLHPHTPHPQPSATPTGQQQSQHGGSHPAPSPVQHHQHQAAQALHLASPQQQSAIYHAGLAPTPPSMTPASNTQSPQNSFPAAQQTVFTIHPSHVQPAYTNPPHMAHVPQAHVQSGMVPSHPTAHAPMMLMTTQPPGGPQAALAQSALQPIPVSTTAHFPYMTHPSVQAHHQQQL
row,SMILES,Potency
1,COC(=O)c1cc(CN2CCN(c3ccccc3)CC2)ccc1O,inactive
2,COC1=C(c2ccccc2)C(=O)c2ccccc2C1=O,inactive
3,O=C(CCCN1C(=O)/C(=C/c2ccccc2OC(F)F)SC1=S)Nc1cccnc1,20 µM (active)
4,Cc1c(C)c2cc3c(c(C)c2oc1=O)OCN(CCc1ccc(F)cc1)C3,inactive
5,Cc1cc(S(=O)(=O)c2cc3ccc(O)c(C)c3oc2=O)ccc1F,inactive
6,COC(=O)C1=CN(C(C)C)C=C(C(=O)OC)C1c1cc(Br)c(OC)c(OC)c1,inactive
7,O=c1c2ccccc2nc(/C=C/c2ccc([N+](=O)[O-])o2)n1CCCO,15.8 µM (active)
8,CCCNC1=C(N(C(C)=O)c2cccc(F)c2)C(=O)c2ccccc2C1=O,31.6 µM (active)
9,CCCCN1C(C(=O)Nc2ncccn2)=C(O)c2ccccc2S1(=O)=O,inactive
10,CCc1nnc(NC(=O)c2nc(S(=O)(=O)Cc3ccc(C)cc3)ncc2Cl)s1,31.6 µM (active)
11,C=Cn1cc[n+](CC(=O)c2ccc(Br)cc2)c1,inactive
12,CCOC(=O)C1=C(C)N=c2sc(=Cc3ccc(OCC(=O)O)cc3)c(=O)n2C1c1ccc(SC)cc1 (stereo unspecified),inactive
13,NNC(=O)c1cc2c(N3CCC(Cc4ccccc4)CC3)ncnc2s1,inactive
14,N=c1c(C(=O)NC2CCCC2)cc2c(=O)n3ccccc3nc2n1CCCN1CCOCC1,inactive
15,c1ccn2c(c1)nc1c2nc2ccccn21,inactive
16,CCC(=C(c1ccc(OC)cc1)c1ccc(OC)cc1)c1cn(CC(O)CN2CCN(C)CC2)c2ccccc12 (stereo unspecified),39.8 µM (active)
17,O=C(/C(=C/c1ccc(Cl)cc1)c1nc2ccccc2[nH]1)c1ccccc1,39.8 µM (active)
18,COc1ccc(S(=O)(=O)N2CCOCC2)cc1NC(=O)COC(=O)c1oc2ccccc2c1C,inactive
19,CC(C)Cn1c(N)c(C(=O)NCC2CCCO2)c2nc3ccccc3nc21 (stereo unspecified),inactive
20,O=c1cc(-c2ccccc2)oc2ccc(O)cc12,inactive
21,COc1cccc(-c2ccc3c(N)c(C(=O)Nc4cc(C(F)(F)F)ccc4OC)sc3n2)c1,inactive
22,COCC(C)OC(=O)c1c(N)n(CC(C)C)c2nc3ccccc3nc12 (stereo unspecified),inactive
23,CCOC(=O)C1CCN(Cc2nc3ccc([N+](=O)[O-])cc3c(=O)n2-c2ccc(OC)cc2OC)CC1,inactive
24,CC12CC3(C)CC(C)(C1)CC(C(=O)NCc1ccccn1)(C2)C3,inactive
25,O=C(O)c1ccc(NS(=O)(=O)c2ccc(N3CCCC3)c([N+](=O)[O-])c2)cc1,inactive
26,CCCCN(C)CCCNC(=O)C1CCN(c2nc3ccc(CC)cc3s2)CC1,28.2 µM (active)
